According to the supplement of paper PMC3334620:
Whole data set: some 33,000 sequences, median “E-score (-0.5 to 0.5)” near -0.035, cut for the highest 2% near 0.34. What follows is part of a selection rich in the highest values, with near analogues and random picks from the rest.

Target: T1, Mot3 (UniProt P54785)
T1 sequence: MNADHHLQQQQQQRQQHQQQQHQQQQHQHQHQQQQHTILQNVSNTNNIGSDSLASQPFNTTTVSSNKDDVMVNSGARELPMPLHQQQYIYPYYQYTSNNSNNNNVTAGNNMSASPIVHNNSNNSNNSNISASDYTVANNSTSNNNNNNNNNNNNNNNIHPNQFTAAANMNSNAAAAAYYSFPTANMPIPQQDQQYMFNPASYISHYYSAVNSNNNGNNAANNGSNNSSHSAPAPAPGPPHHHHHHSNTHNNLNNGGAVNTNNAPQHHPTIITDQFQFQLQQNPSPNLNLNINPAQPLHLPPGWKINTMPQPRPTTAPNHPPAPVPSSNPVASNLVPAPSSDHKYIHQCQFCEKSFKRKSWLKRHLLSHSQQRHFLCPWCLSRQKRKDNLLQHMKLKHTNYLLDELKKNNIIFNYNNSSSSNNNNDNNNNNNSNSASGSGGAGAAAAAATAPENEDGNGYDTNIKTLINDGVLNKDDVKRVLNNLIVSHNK
Test: PBM E-score (8-mer binding enrichment) (E-score (-0.5 to 0.5)); higher = stronger / more preferred TF binding
Conditions: protein concentration: 200 nM; construct: GST-full length
Method: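 Universal 'all 10-mer' protein binding microarrays (Agilent AMADID 015681) probed with GST-tagged S. cerevisiae TFs (full-length or DBD) made by in vitro transcription/translation (PURExpress), about 100-200 nM. Bound TF was detected with fluorescent anti-GST. Each ungapped 8-mer (which stands for itself and its reverse complement) is scored by the PBM enrichment score (E-score), a modified Wilcoxon-Mann-Whitney statistic from -0.5 to +0.5, computed with the Universal PBM Analysis Suite. Scale: above 0.35 generally sequence-specific binding.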

| Sequence | PBM E-score |
| --- | --- |
| GCCTTGCA | -0.00236 |
| GGGAGGTA | 0.0239 |
| AGAAGAAG | -0.0319 |
| CTGTTAAC | 0.199 |
| CTGTTAAG | 0.259 |
| GCATGTAA | 0.41 |
| CAGGAATG | -0.0291 |
| CGGCACAG | -0.274 |
| AGTCTGAA | -0.204 |
| CCAGGTAA | 0.238 |
| GGGAACGA | -0.122 |
| GCATGTAC | 0.321 |
| ACAAAGGC | 0.36 |
| ACGTTCCT | 0.447 |
| CGAAGGTC | -0.313 |
| ACTTGCCG | -0.189 |
| CGGCAAAG | -0.226 |
| AGGGCAAA | -0.0247 |
| GTATGTGA | 0.0776 |
| ACTACACG | 0.386 |
| CATCTTAA | 0.0785 |
| ACATGATA | 0.35 |
| CTCAAGAC | -0.131 |
| ACTGTGTC | 0.112 |
| ATGAAAGC | 0.103 |
| GATGTAGA | 0.195 |

| Sequence | PBM E-score |
| --- | --- |
| ACAGGAAC | 0.466 |
| GTACCTTA | 0.355 |
| AGGCACCG | 0.491 |
| CGGTCTCC | -0.283 |
| ACTACATG | 0.362 |
| GGGCTAAA | -0.189 |
| ATGTGTTA | 0.316 |
| CAGCGTAC | -0.0299 |
| ATAGGCAG | 0.234 |
| AAGAACGC | 0.0817 |
| ACCTAAGC | 0.0128 |
| AAGCATCC | -0.202 |
| CACGCTTC | 0.146 |
| AGGGAAAG | -0.0829 |
| ACAGGCGT | 0.172 |
| AAAGGAAA | 0.442 |
| AGTTCGAC | 0.0301 |
| ATAAACCG | -0.195 |
| CACTTCTG | -0.0864 |
| GGTACCCA | 0.00798 |
| AAGGTAAT | 0.34 |
| AGCAGGAC | -0.096 |
| ATCAACAA | 0.224 |
| CCTGCAAC | 0.144 |
| ACCTGACA | 0.105 |
| GGGCACAA | 0.0559 |

| Sequence | PBM E-score |
| --- | --- |
| AGTTTTCG | 0.0727 |
| ACGCCCTG | -0.0695 |
| GTCATGTA | 0.356 |
| CCGGCAAG | -0.0693 |
| CAAGGTAA | 0.258 |
| CTTGATAC | 0.00505 |
| GGCAGGAC | -0.14 |
| CGTGTAAA | 0.438 |
| CTGTAAAC | 0.295 |
| GGAGGTAC | 0.0528 |
| TCTAGGCA | 0.458 |
| AATCTCTA | -0.0669 |
| ACTAGGCA | 0.425 |
| CCTGTGTA | 0.357 |
| AAGAGGCT | -0.222 |
| CACTGTCC | -0.196 |
| GATTAGCA | -0.0223 |
| TCTACTAA | 0.0381 |
| CATCTGCA | -0.0636 |
| ACTTACAT | 0.311 |
| CCAAATAG | 0.00768 |
| GAACATGA | 0.238 |
| GCACCTCC | -0.215 |
| CCAGCTTC | -0.187 |
| CTTTGGCC | 0.0624 |
| ACACCTGT | 0.193 |

| Sequence | PBM E-score |
| --- | --- |
| CTTTTACA | 0.345 |
| CAAGTAGG | 0.105 |
| CGGAACAA | 0.0225 |
| CTGGCCCA | -0.265 |
| ACTGGCCC | -0.252 |
| CGAATTCG | -0.137 |
| CTGTAAAG | 0.24 |
| GGTACACA | 0.271 |
| AAGCACCG | -0.206 |
| GCAGCCTA | -0.0663 |
| CAGCCTGC | -0.106 |
| CGGCAAGA | -0.115 |
| TCAGGCCA | -0.0359 |
| CGTTAAAA | 0.151 |
| GTATGTAA | 0.404 |
| GTGCCTTA | 0.49 |
| ACGTACCT | 0.292 |
| ATCTCTTG | -0.0945 |
| CAGGGATG | 0.034 |
| GTGATCGA | 0.11 |
| TCGGCTAA | -0.0724 |
| ACACGTGT | 0.363 |
| AGGCACGA | 0.491 |
| CATTGGAG | -0.179 |
| ACGTACAT | 0.286 |
| AGTGTAAG | 0.00213 |

| Sequence | PBM E-score |
| --- | --- |
| CGCGTGGC | -0.155 |
| GTGTAAGA | 0.312 |
| CAGGTAAG | 0.271 |
| CGCGTAAG | 0.299 |
| CCTAGGAC | -0.0674 |
| CTCATGTC | 0.191 |
| CGCTAAAG | -0.0919 |
| GGCGTAAA | 0.146 |
| AACACGGT | 0.353 |
| AAATCGCC | -0.255 |
| AACACTGG | 0.00047 |
| GCTATGCA | -0.154 |
| AGGAACAG | 0.434 |
| CGGCAAGC | -0.0333 |
| GCTGTGTA | 0.354 |
| TAATTAGA | 0.0891 |
| AGTTAACA | 0.279 |
| CCAACCAC | 0.083 |
| CCCATGTA | 0.377 |
| GGGGCAAC | -0.0256 |
| AGAAGGAG | -0.107 |
| AGGCAAAC | 0.482 |
| ACGTTCCA | 0.0401 |
| ATGAACCG | 0.0149 |
| GGAGGCCA | -0.34 |
| AGCAAGGG | -0.137 |

| Sequence | PBM E-score |
| --- | --- |
| CATGTCGA | 0.351 |
| AGAGCACC | -0.233 |
| CCCAGGAG | -0.207 |
| CATGTCGG | 0.222 |
| GGAAGTAC | -0.139 |
| ATCAAAAC | -0.118 |
| AGGTACAG | 0.332 |
| ACAGGCTC | 0.404 |
| CCCTACAC | 0.187 |
| GTCTGCAA | -0.0815 |
| GCTGTATA | 0.145 |
| ACACGGGT | 0.348 |
| TACCTTCA | 0.376 |
| ATAGACCC | 0.178 |
| AAGGTAAA | 0.334 |
| CGTATGTA | 0.309 |
| CTAGGTCA | -0.135 |
| CGTGTTAG | 0.354 |
| CAGTTGTA | 0.00216 |
| GGACCGTA | -0.201 |
| CCATTACA | 0.337 |
| GGGTGTAA | 0.223 |
| CTTGCCCC | -0.209 |
| TACAGGAA | 0.43 |
| CAACATAA | 0.289 |
| ACGTGTTA | 0.351 |

| Sequence | PBM E-score |
| --- | --- |
| ACTACACT | 0.181 |
| CTTCCTAA | 0.0478 |
| ACACGTGA | 0.273 |
| GTGTAAAA | 0.377 |
| AAAAGGAT | 0.157 |
| ATGGAACG | 0.0262 |
| CACAACAG | 0.181 |
| GCTACCAC | -0.216 |
| ACCGTGTC | 0.216 |
| AGCACCGA | -0.168 |
| ACTCGAAT | 0.00379 |
| AGAGCCTA | 0.177 |
| GTTTCCGA | 0.122 |
| CGTAGGTA | 0.285 |
| CAATTACC | 0.12 |
| CTACTGTC | -0.103 |
| ACTTTTCC | 0.0601 |
| CGGGGACC | -0.0971 |
| AAGGTACT | 0.364 |
| CCGCTCCG | -0.227 |
